D2 ag-1 – agonists of human D2 dopamine receptor | P14416 | HEK293 T-REx D2 cells, calcium flux agonist mode | activation, % at 2 µM | 340,000 compounds, 0.53% hits | AID 485358;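 active = activation over 3 SD above normal in the single-dose calcium agonist read, cut at about 30% in these data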
Target sequence (P14416 whole entry, looked up): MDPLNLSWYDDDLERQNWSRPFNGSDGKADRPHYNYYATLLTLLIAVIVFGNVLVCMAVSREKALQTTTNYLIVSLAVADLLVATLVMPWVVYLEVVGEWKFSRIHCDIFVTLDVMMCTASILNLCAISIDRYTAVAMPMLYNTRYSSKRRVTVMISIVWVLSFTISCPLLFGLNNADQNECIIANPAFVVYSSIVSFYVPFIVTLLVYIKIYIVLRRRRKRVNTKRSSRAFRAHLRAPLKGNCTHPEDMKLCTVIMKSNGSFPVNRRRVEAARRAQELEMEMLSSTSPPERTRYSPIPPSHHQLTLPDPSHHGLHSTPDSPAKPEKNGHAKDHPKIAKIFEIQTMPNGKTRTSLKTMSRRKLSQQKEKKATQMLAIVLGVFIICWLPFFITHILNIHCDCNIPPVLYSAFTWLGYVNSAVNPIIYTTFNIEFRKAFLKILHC
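Agonism scored from kinetic calcium signal (1 read/sec, 180 s) following compound pin transfer, after a 10 s baseline. Cells: HEK293 Trex line expressing inducible D2 receptor coupled to calcium, dye-loaded after overnight culture at 30 C.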
D2 PAM-1 – positively modulates the human D2 dopamine receptor allosterically; 340,000 compounds, 0.34% hits; potentiation, % at 10 µM; HEK293 T-REx D2, calcium flux, EC20 dopamine potentiation; P14416; AID 485347;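 active = potentiation over 3 SD above the plate norm, cut at about 30% in these data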
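Cells plated with tetracycline inducer and held overnight at 30 C; calcium dye loaded 30–90 min at room temperature; baseline taken, compound added and read 180 s; EC20 dopamine then added and read 180 s.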
D2 ag-2 – human D2 receptor agonism in beta-arrestin assay; activation, % (concentration not given with the values); AID 624465; P14416; DiscoveRx PathHunter D2 beta-arrestin, luminescence, 90 min; 100% = 57 uM dopamine signal; 360,000 compounds, 0.084% hits; in the data active = activation above about 40%; inconclusive = between about 15% and that limit
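Agonist mode: compounds alone added to overnight-plated D2 PathHunter cells for 90 min at 37 C, with 57 uM final dopamine (EC100) defining full response. Beta-arrestin recruitment detected by chemiluminescent reagent, read after 1 h at ambient temperature.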
D2 PAM-2 – human D2 receptor positive allosteric modulation; P14416; DiscoveRx D2 beta-arrestin cells, luminescence, 90 min; 100% = 57 uM dopamine signal; potentiation, % (concentration not given with the values); 360,000 compounds, 0.23% hits; AID 624464; in the data active = potentiation above about 50%; inconclusive = mostly about 30% to 49%
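D2 cells co-treated with compound plus 50 nM dopamine (EC20) for 90 min at 37 deg C to detect potentiation. Beta-arrestin recruitment was read as enzyme-fragment luminescence after 1 h at ambient temperature. Full response was set by 57 uM dopamine.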
D2 antagonist – antagonists of human D2 dopamine receptor. 340,000 compounds, 2% hits. P14416. inhibition, % at 10 µM. HEK293 TREx D2 cells, calcium flux, dopamine EC80; in the data active = inhibition above about 30%; inactive = below that, where a call was filed
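Calcium flux kinetic readout in an inducible HEK293 TREx D2 line plated overnight at 30 C. After 180 s compound exposure, an EC80 dopamine challenge follows with another 180 s kinetic read to detect antagonism.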
Hits are given with their value; i = inactive; ? = inconclusive; nt = no result given. Rows were chosen to be rich in hits. Some 2.4% of all compounds tested hit in one or more screens of this group.

SMILES	D2 ag-1	D2 PAM-1	D2 ag-2	D2 PAM-2	D2 antagonist
CCN(CC)CCOc1cccc(C(C)C)c1	i	nt	i	i	72.8
CCc1cc2c(SCC(=O)c3cccs3)ncnc2s1	i	i	i	i	34
Cc1nn(CC(C)C)c(=S)[nH]c1=O	i	i	i	i	32
NC(CC(=O)NC(c1ccccc1)(c1ccccc1)c1ccccc1)C(=O)O (configuration not stated)	i	37	i	i	i
O=C1C2CCCCN2C(=O)N1CCN1CCN(c2cccc(Cl)c2)CC1 (configuration not stated)	nt	nt	i	i	nt
O=C(O)CCCCCCCCc1cn(Cc2ccc(C(=O)c3ccccc3)cc2)nn1	i	i	i	i	42
Fc1ccccc1/C=N/n1cc(-c2ccccc2)[nH]c1=S	i	i	i	i	37.8
CN1CCN(CC(O)COc2ccccc2)CC1 (configuration not stated)	i	i	i	i	33
O=C(NCC(O)COc1ccc([N+](=O)[O-])cc1)Nc1ccccc1 (configuration not stated)	i	i	i	i	i
Cc1ccc(NC(=O)COc2coc(CN3CCN(Cc4ccccc4)CC3)cc2=O)cc1	i	i	i	i	i
O=C(c1ccc(S(=O)(=O)c2ccccc2Cl)c([N+](=O)[O-])c1)N1CCN(Cc2ccccc2)CC1	i	i	?	78	i
Cc1[nH]n2c(=O)cc(Cc3ccccc3)nc2c1C#N	i	i	i	i	42
COc1cc(C2C(C#N)=C(N)Oc3n[nH]c(-c4cccnc4)c32)ccc1OCC(N)=O (configuration not stated)	i	i	i	i	30
Cc1ccc2nc(SCC(=O)Nc3ccc(C)c(Cl)c3)nc(=O)n2c1	i	i	i	i	35
CCCCC1(C2CCCC2)NC(=O)NC1=O (configuration not stated)	nt	nt	i	i	nt
Cc1c(C(=O)N2CCCC2)oc2c1-c1nn(CC(=O)NCCCOC(C)C)cc1CC2	i	i	?	i	35
CC(C)Cc1nnc(NC(=O)c2cc(-c3ccncc3)nc3ccccc23)s1	i	i	i	i	i
CCc1ccc(S(=O)(=O)c2nnn3c2nc(N2CCN(c4ccccc4)CC2)c2cc(Cl)ccc23)cc1	i	i	nt	nt	nt
COc1ccc(C(C)=O)c(OC(=O)c2ccco2)c1	i	39.2	i	i	i
Cc1cccc(C(=O)O/N=C(\N)c2ccc(Br)cc2)c1	i	i	?	138	i
Cc1c(CNC2CCCCCC2)c(C(=O)O)c(C)n1Cc1ccc(F)cc1Cl	i	i	nt	nt	nt
CN(Cc1nccs1)C(=O)C1CCC(=O)N(CCc2ccc(Cl)cc2)C1 (configuration not stated)	i	i	i	i	32.7
NC(=O)C1CCN(S(=O)(=O)c2cc3c4c(c2)CCN4C(=O)CC3)CC1	i	i	i	i	30
Cc1cc(C)cc(OCC(O)CN2CCN(Cc3ccc4c(c3)OCO4)CC2)c1 (configuration not stated)	i	i	i	i	i
CC(C)(Oc1ccc(Cl)cc1)C(=O)NC1CCN(Cc2ccccc2)CC1	i	i	i	i	72
SMILES	D2 ag-1	D2 PAM-1	D2 ag-2	D2 PAM-2	D2 antagonist
CC(=O)c1c(C)[nH]c(C(=O)N(C)CC(=O)Nc2ccc(Cl)c(C(F)(F)F)c2)c1C	i	i	i	i	39.3
COc1cccc(-n2c(=O)c3sccc3n(CC(=O)NC3CCCC3)c2=O)c1	i	i	i	i	i
COc1ccc(C(CNC(=O)C(CCSC)NC(=O)c2ccccc2Cl)N2CCCC2)cc1 (configuration not stated)	i	i	i	i	i
O=C(c1cccc(Br)c1)N1CCN(C(=O)N2CCOCC2)CC1	i	i	i	i	i
C/C(=C\C(=O)c1ccccc1)Nc1ccc(O)cc1	i	i	?	56	i
O=C(O)COc1ccccc1-c1nc(-c2ccccc2)c(-c2ccccc2)[nH]1	i	i	i	i	i
Cc1ccc(-n2c(=O)c3c(cnn3C)n(CC(=O)Nc3cccc(Cl)c3)c2=O)cc1	i	i	nt	nt	nt
COCCCn1c(=O)c2sccc2n(Cc2cccc(F)c2)c1=O	i	i	i	i	i
S=C(NCC1CCCO1)N1CCN(c2nc(-c3ccccc3)cs2)CC1 (configuration not stated)	i	i	i	i	67
Cc1ccc(OCc2nnc(-c3ccccc3)o2)cc1	i	i	nt	nt	nt
CCn1cc(C(=O)NCc2ccc3c(c2)OCO3)c(=O)c2ccc(C)nc21	i	i	nt	nt	i
Cc1ccc(OCC(=O)Nc2ccc(OCc3cc(=O)n4ccsc4n3)cc2)cc1C	i	nt	nt	nt	nt
COc1ccc(N2CCN(C(=O)c3nn(C)c4c3CSc3ccccc3-4)CC2)cc1	i	i	nt	nt	nt
COc1ccc(CC2(CO)CCN(C(C)COc3ccccc3)CC2)cc1 (configuration not stated)	nt	nt	49	i	nt
CCc1ccc(NC(=O)C(=O)NCCc2sc(-c3ccc(C)cc3)nc2C)cc1	i	i	nt	nt	nt
CC1CCC(C(C)C)C(OC(=O)C[n+]2cc(-c3ccc(Cl)cc3)n3c2CCCCC3)C1 (configuration not stated)	i	i	i	i	33
Fc1ccc(/C=N/n2c(C3CCCCC3)n[nH]c2=S)cc1	i	i	?	i	50
CCc1ccccc1N(C)C(=O)Cc1c(C(=O)O)c(C)cn1C	i	i	nt	nt	nt
CC(=O)c1cccc(NC(=O)c2ccc(C)c(S(=O)(=O)N3CCOCC3)c2)c1	i	i	i	i	50
Cc1cc(NS(=O)(=O)c2ccc(NC(=O)c3ccc([N+](=O)[O-])s3)cc2)nc(C)n1	nt	nt	i	60.2	nt
COc1ccc(CCNC(=O)CCn2c(=O)[nH]c3cc(OC)c(OC)cc3c2=O)cc1OC	i	i	i	i	i
COc1cc2c(cc1OC)C(c1cc3cc4c(cc3[nH]c1=O)OCO4)N(C(=O)C1CC1)CC2 (configuration not stated)	i	i	i	i	32.6
O=C1C2CCCCN2C(=O)N1CCCCN1CCN(c2cccc(Cl)c2)CC1 (configuration not stated)	i	i	i	i	92
CCOC(=O)Nc1ccc2c(c1)Nc1ccccc1S2	i	i	i	63	i
CCC1CCc2nc3sc(C(=O)Nc4ccc(F)cc4F)c(N)c3cc2C1 (configuration not stated)	i	i	nt	nt	nt
SMILES	D2 ag-1	D2 PAM-1	D2 ag-2	D2 PAM-2	D2 antagonist
COc1ccccc1N1CCN(C(c2cccs2)C(C)NC(=O)C(=O)N2CCOCC2)CC1 (configuration not stated)	i	i	i	i	i
CC(=O)c1cccc(NC(=O)c2ccc3nc(C(C)C)oc3c2)c1	i	i	nt	nt	nt
CCc1ccc(-c2cc(C)no2)cc1S(=O)(=O)NCCN1CCC(C)CC1	i	i	i	i	i
C=C1CCN([C@@H](C)C(=O)OCc2cccc(C)c2)S(=O)(=O)c2ccccc21	i	i	i	i	31
CCOc1cc(CNS(=O)(=O)c2ccc3c(c2)CC(=O)N3C)cc(OCC)c1OCC	i	i	i	i	i
N#Cc1cccc(NC(=O)COC(=O)CCc2ccc(S(=O)(=O)N3CCOCC3)cc2)c1	i	i	i	i	34.4
Cc1ccc(OCCCCn2cnc3ccccc32)c(C)c1	i	i	i	i	i
Cc1ccc(CNC(=O)Cn2nc(N3CCN(c4ccccc4)CC3)ccc2=O)cc1	i	i	nt	nt	nt

High-throughput results from PubChem.
